Source: PubChem BioAssay (Tox21)
Results filed as inconclusive are left out. Calls of active or inactive are those of the source. Unless noted, the call rests on the fitted dose curve.

Tests used:
[1] = qHTS assay to identify small molecule antagonists of the vitamin D receptor (VDR) signaling pathway - cell viability counter screen (AID 743225; active means well fitted curve in the direction sought with a large enough effect in the repeat runs; an effect the other way counts as inactive or inconclusive; further: nearly all actives have a fitted effect of over 50% in size)
In short: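 Cells (VDR-UAS-bla HEK 293T) are plated, rested 4 h at 37C, dosed with compound and 3 nM final 1-alpha,25-dihydroxy vitamin D3, and incubated 16 h. Viability is taken from CellTiter-Glo luminescence in the reporter wells.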

[2] = qHTS assay to identify small molecule agonists of the NFkB signaling pathway (AID 1159509; active means well fitted curve in the direction sought with a large enough effect in the signal ratio in the repeat runs, not every such curve was filed as active; the % refers to the signal ratio; further: series mostly up to about 61 µM)
In short: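 Agonist activity was read as beta-lactamase-driven FRET change (460 and 530 nm emission, 405 nm excitation) following 1.5 hr substrate loading at room temperature. Beforehand, ME-180 NFkB-bla reporter cells were treated with compounds for 5 hr at 37 C.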

[3] = qHTS assay to identify small molecule agonists of the NFkB signaling pathway - cell viability counter screen (AID 1159515); further: series mostly up to about 61 µM; nearly all actives have a fitted effect of over 55% in size
In short: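 Counter screen run alongside the NFkB-bla agonist assay: ME-180 reporter cells exposed to compounds for 5 hr, then lysed with CellTiter-Glo in the same wells. Luminescence, read after 30 min, reflects viable cells.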

[4] = qHTS assay to identify small molecule agonists of the endoplasmic reticulum stress response signaling pathway (AID 1159516; active means well fitted activation curve with a large enough effect in the signal ratio in the repeat runs, not every such curve was filed as active; the % refers to the signal ratio)
In short: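 For this screen, HeLa cells stably carrying beta-lactamase under the ER stress response element received test compounds, positive controls or DMSO for 5 hr at 37 C; B/G FRET substrate was then added and dual-wavelength emission recorded.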

[5] = qHTS assay to identify small molecule agonists of the endoplasmic reticulum stress response signaling pathway - cell viability counter screen (AID 1159517); further: series mostly up to about 61 µM; nearly all actives have a fitted effect of over 50% in size
In short: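 In parallel with the ESRE reporter read, cytotoxicity was scored by CellTiter-Glo luminescence (30 min, room temperature) on HeLa ESRE-bla cells dosed for 5 hr.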

[6] = qHTS assay to identify small molecule antagonists of the retinoid-related orphan receptor gamma (ROR-gamma) signaling pathway - cell viability counter screen (AID 1159520; active means well fitted curve in the direction sought with a large enough effect in the repeat runs; an effect the other way counts as inactive or inconclusive; further: nearly all actives have a fitted effect of over 50% in size)
In short: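 Tet-on ROR gamma CHO cells were given compounds for 2 hr, then doxycycline hyclate at 1 uM final, and incubated 16 hr at 37 C. Viability was measured as ATP content by CellTiter-Glo luminescence.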

[7] = target: Nuclear receptor ROR-gamma (Homo sapiens) (UniProt P51449); experiment: qHTS assay to identify small molecule antagonists of the retinoid-related orphan receptor gamma (ROR-gamma) signaling pathway (AID 1159521; active means well fitted curve in the direction sought with a large enough effect in the repeat runs; an effect the other way counts as inactive or inconclusive;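 further: CHO cells with doxycycline inducible ROR-gamma driving an RORE luciferase reporter; top concentration of the series differs between compounds; nearly all actives have a fitted effect of over 50% in size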)
In short: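 RORγ antagonism is scored from reduced reporter luminescence in Tet-on CHO cells. Induction used 1 uM final doxycycline hyclate for 16 h at 37 C, following a 2 h compound exposure.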

[8] = qHTS assay to identify small molecule agonists of the AP-1 signaling pathway - cell viability counter screen (AID 1159525); further: nearly all actives have a fitted effect of over 55% in size
In short: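 Same-well cytotoxicity counter screen of the Tox21 10K library in ME-180 cells. The readout is ATP-dependent luminescence after 5 h compound treatment. Data are normalised to DMSO and tetra n-octyl ammonium bromide controls.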

[9] = qHTS assay to identify small molecule agonists of the AP-1 signaling pathway (AID 1159526)
[10] = qHTS assay to identify small molecule agonists of the vitamin D receptor (VDR) signaling pathway - cell viability counter screen (AID 743224; active means well fitted curve in the direction sought with a large enough effect in the repeat runs; an effect the other way counts as inactive or inconclusive)
In short: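 Counter screen for cytotoxicity: VDR-bla cells at 2,000 cells/well, 16 h compound exposure, then CellTiter-Glo luminescence after the beta-lactamase measurement.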

Measured: Potency

C(COCC1CO1)OCC1CO1 (stereo unspecified)
not listed: [10]
inactive: all other assays above

CC(=O)CN(CC(C)=O)N=O
not listed: [10]
inactive: all other assays above

CC(C)NCC(O)c1ccc([N+](=O)[O-])cc1 (stereo unspecified)
not listed: [10]
inactive: all other assays above

CCOc1cc(OP(=S)(OC)OC)nc(CC)n1
not listed: [10]
inactive: all other assays above

CCNc1nc(Cl)nc(NC(C)(C)C)n1
not listed: [1] | [6]
inactive: all other assays above

O=C(Cl)OCc1ccccc1
not listed: [1] | [6]
inactive: all other assays above

CNC(=O)NC(O)C(Cl)(Cl)Cl (stereo unspecified)
not listed: [10]
inactive: all other assays above

CC1NCCOC1c1ccccc1 (stereo unspecified)
not listed: [10]
inactive: all other assays above

CC(C)(O)C(Cl)(Cl)Cl
not listed: [10]
inactive: all other assays above

C[C@H](CN1CCOCC1)C(C(=O)N1CCCC1)(c1ccccc1)c1ccccc1
not listed: [1] | [6]
inactive: all other assays above

CCNc1nc(NCC)nc(SC)n1
not listed: [10]
inactive: all other assays above

COc1ccc2c(C(=O)c3ccc(Cl)cc3)c(C)n(CC(=O)O)c2c1
not listed: [10]
inactive: all other assays above

CN1C(=O)COc2c(C(=O)NC3CN4CCC3CC4)cc(Cl)cc21 (stereo unspecified)
not listed: [1] | [6]
inactive: all other assays above

O=C(O)c1c(Cl)ccc2cc(Cl)cnc12
not listed: [1] | [6]
inactive: all other assays above

CCN(CC)C1CCCCC1
not listed: [6]
inactive: all other assays above

CCCN1CCC[C@@H]2Cc3nc(N)ncc3C[C@H]21
not listed: [1] | [6]
inactive: all other assays above

C[N+]1(C)CCCCC1
not listed: [1] | [6]
inactive: all other assays above

Cn1c(N)nc2c3cccnc3ccc21
not listed: [6]
inactive: all other assays above

COc1cc(CCN)cc(OC)c1OC
not listed: [1] | [6]
inactive: all other assays above

CCc1ccc(C2CCNCC2)cc1
not listed: [6]
inactive: all other assays above

CCOP(=O)(CN(CCO)CCO)OCC
not listed: [6]
inactive: all other assays above

OCC(Cl)CCl (stereo unspecified)
not listed: [6] | [10]
inactive: all other assays above

CC(C)N(Cc1ccccc1)C(=O)C(C)(C)C
not listed: [6]
inactive: all other assays above

CCC(C)(C#N)N=NC(C)(C#N)CC (stereo unspecified)
not listed: [1] | [6]
inactive: all other assays above
